Several values for one entry are separate records, joined by “and”; a condition that tells them apart may be missing. Identical values can stand only once. Among all 5,500 compounds or so, about 2,000 (36%) were called active. Another 18% or so got no clear call; they are omitted. Rule as the data show it: active = normalized growth mostly below about 0.91 (no sharp cut-off); inconclusive = no clear call, values can overlap the other calls; inactive = mostly above about 0.92. The list shows a part of the results.
Assay: chemical genetic growth profiling, strain panel (AID 1159580);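 also: tested at 20 µM; growth read once vehicle control cultures reached saturation at 30 °C; 1 = growth at the plate median or of vehicle wells; lower values mean less growth of the strain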
Conditions: growth OD

Measured: normalized growth

CC(CN(C)C)CN1c2ccccc2CCc2ccccc21 (stereo not given)
inactive: S. cerevisiae deletion strains, locus YJR066W, strain TOR1, active compounds read low 0.94 | S. cerevisiae deletion strains, locus YKL009W, strain mrt4, active compounds read low 1 | S. cerevisiae deletion strains, locus YKL068W, active compounds read low 1.01 | S. cerevisiae deletion strains, locus YKL085W, strain MDH1 (second series), active compounds read low 1.02 | S. cerevisiae deletion strains, locus YKL085W, strain MDH1, active compounds read low 1.02 | S. cerevisiae deletion strains, locus YKL160W, strain elf1, active compounds read low 0.978 | S. cerevisiae deletion strains, locus YKL190W, strain CNB1, active compounds read low 1.02 | S. cerevisiae deletion strains, locus YKR001C, strain vps1, active compounds read low 1.02 | S. cerevisiae deletion strains, locus YKR026C, strain gcn3, active compounds read low 0.991 | S. cerevisiae deletion strains, locus YKR091W, strain srl3, active compounds read low 0.977 | S. cerevisiae deletion strains, locus YLL001W, strain dnm1, active compounds read low 0.989 | S. cerevisiae deletion strains, locus YLL026W, active compounds read low 0.979 | S. cerevisiae deletion strains, locus YLL041C, strain sdh2, active compounds read low 0.965 | S. cerevisiae deletion strains, locus YLR027C, strain aat2, active compounds read low 0.974 | S. cerevisiae deletion strains, locus YLR039C, strain RIC1, active compounds read low 1.13 | S. cerevisiae deletion strains, locus YLR058C, strain SHM2, active compounds read low 1.01 | S. cerevisiae deletion strains, locus YLR102C, strain apc9, active compounds read low 1.02 | S. cerevisiae deletion strains, locus YLR113W, strain HOG1, active compounds read low 0.994 | S. cerevisiae deletion strains, locus YLR221C, strain rsa3, active compounds read low 0.982 | S. cerevisiae deletion strains, locus YLR258W, strain gsy2, active compounds read low 0.984 | S. cerevisiae deletion strains, locus YLR262C, strain YPT6 (second series), active compounds read low 1.01 | S. cerevisiae deletion strains, locus YLR262C, strain YPT6, active compounds read low 1.12 | S. cerevisiae deletion strains, locus YLR268W, strain sec22, active compounds read low 1.02 | S. cerevisiae deletion strains, locus YLR320W, strain mms22, active compounds read low 0.947 | S. cerevisiae deletion strains, locus YLR330W, strain CHS5, active compounds read low 1.01 | S. cerevisiae deletion strains, locus YLR342W, strain FKS1 (second series), active compounds read low 1.04 | S. cerevisiae deletion strains, locus YLR342W, strain FKS1, active compounds read low 0.976 | S. cerevisiae deletion strains, locus YLR357W, strain rsc2, active compounds read low 0.967 | S. cerevisiae deletion strains, locus YLR370C, strain arc18, active compounds read low 0.977 | S. cerevisiae deletion strains, locus YLR371W, strain rom2, active compounds read low 1.01 | S. cerevisiae deletion strains, locus YLR384C, strain iki3, active compounds read low 0.979 | S. cerevisiae deletion strains, locus YLR418C, strain cdc73, active compounds read low 1.02 | S. cerevisiae deletion strains, locus YML016C, strain PPZ1, active compounds read low 1.01 | S. cerevisiae deletion strains, locus YML032C, strain rad52, active compounds read low 1.01 | S. cerevisiae deletion strains, locus YML120C, strain ndi1, active compounds read low 0.971 | S. cerevisiae deletion strains, locus YML124C, strain tub3, active compounds read low 1.02 | S. cerevisiae deletion strains, locus YMR058W, strain fet3, active compounds read low 0.971 | S. cerevisiae deletion strains, locus YMR078C, strain ctf18, active compounds read low 1.01 | S. cerevisiae deletion strains, locus YMR125W, strain sto1, active compounds read low 0.973 | S. cerevisiae deletion strains, locus YMR129W, active compounds read low 0.981 | S. cerevisiae deletion strains, locus YMR205C, strain PFK2, active compounds read low 0.97 | S. cerevisiae deletion strains, locus YMR223W, strain ubp8, active compounds read low 1.02 | S. cerevisiae deletion strains, locus YMR231W, strain pep5, active compounds read low 0.984 | S. cerevisiae deletion strains, locus YMR263W, strain SAP30, active compounds read low 1 | S. cerevisiae deletion strains, locus YMR307W, strain GAS1, active compounds read low 1.05 and 1 | S. cerevisiae deletion strains, locus YNL067W, strain RPL9B, active compounds read low 1.01 | S. cerevisiae deletion strains, locus YNL071W, strain lat1, active compounds read low 0.963 | S. cerevisiae deletion strains, locus YNL128W, strain TEP1, active compounds read low 1.03 and 1.02 | S. cerevisiae deletion strains, locus YNL175C, strain NOP13, active compounds read low 1.01 | S. cerevisiae deletion strains, locus YNL183C, strain NPR1, active compounds read low 0.936 | S. cerevisiae deletion strains, locus YNL197C, strain WHI3, active compounds read low 1.02 | S. cerevisiae deletion strains, locus YNL209W, strain ssb2, active compounds read low 0.98 | S. cerevisiae deletion strains, locus YNL224C, strain SQS1, active compounds read low 1.01 | S. cerevisiae deletion strains, locus YNL233W, strain BNI4, active compounds read low 0.998 | S. cerevisiae deletion strains, locus YNL248C, strain rpa49, active compounds read low 0.988 | S. cerevisiae deletion strains, locus YNL250W, strain rad50, active compounds read low 1.03 | S. cerevisiae deletion strains, locus YNL271C, strain bni1, active compounds read low 1.02 | S. cerevisiae deletion strains, locus YNL298W, strain CLA4, active compounds read low 1.02 | S. cerevisiae deletion strains, locus YNL307C, strain MCK1, active compounds read low 1.03 | S. cerevisiae deletion strains, locus YNL322C, strain KRE1 (second series), active compounds read low 0.966 | S. cerevisiae deletion strains, locus YNL322C, strain KRE1, active compounds read low 1.01 | S. cerevisiae deletion strains, locus YNR049C, strain mso1, active compounds read low 0.977 | S. cerevisiae deletion strains, locus YNR052C, strain pop2, active compounds read low 1.02 | S. cerevisiae deletion strains, locus YOL006C, strain TOP1, active compounds read low 0.976 | S. cerevisiae deletion strains, locus YOL012C, strain htz1 1.63 | S. cerevisiae deletion strains, locus YOL147C, strain pex11, active compounds read low 1.02 | S. cerevisiae deletion strains, locus YOR001W, strain rrp6, active compounds read low 0.979 | S. cerevisiae deletion strains, locus YOR061W, strain CKA2, active compounds read low 1.01 | S. cerevisiae deletion strains, locus YOR069W, strain VPS5, active compounds read low 1.01 | S. cerevisiae deletion strains, locus YOR070C, strain gyp1, active compounds read low 1.01 | S. cerevisiae deletion strains, locus YOR080W, strain dia2, active compounds read low 0.971 | S. cerevisiae deletion strains, locus YOR083W, strain WHI5 (second series), active compounds read low 1.05 | S. cerevisiae deletion strains, locus YOR083W, strain WHI5, active compounds read low 0.976 | S. cerevisiae deletion strains, locus YOR106W, strain vam3, active compounds read low 0.939 | S. cerevisiae deletion strains, locus YOR136W, strain idh2, active compounds read low 1.02 | S. cerevisiae deletion strains, locus YOR144C, strain elg1, active compounds read low 1.02 | S. cerevisiae deletion strains, locus YOR184W, strain ser1, active compounds read low 1.04 | S. cerevisiae deletion strains, locus YOR231W, strain MKK1, active compounds read low 0.983 | S. cerevisiae deletion strains, locus YOR265W, strain rbl2, active compounds read low 0.97 | S. cerevisiae deletion strains, locus YOR270C, strain vph1, active compounds read low 0.897 | S. cerevisiae deletion strains, locus YOR290C, strain snf2, active compounds read low 0.927 | S. cerevisiae deletion strains, locus YOR316C, strain cot1, active compounds read low 1.02 | S. cerevisiae deletion strains, locus YPL051W, strain arl3, active compounds read low 0.972 | S. cerevisiae deletion strains, locus YPL055C, strain LGE1, active compounds read low 1.01 | S. cerevisiae deletion strains, locus YPL078C, strain atp4, active compounds read low 0.961 | S. cerevisiae deletion strains, locus YPL106C, strain sse1, active compounds read low 0.956 | S. cerevisiae deletion strains, locus YPL240C, strain hsp82, active compounds read low 0.978 | S. cerevisiae deletion strains, locus YPL241C, strain CIN2, active compounds read low 1.01 and 1 | S. cerevisiae deletion strains, locus YPL256C, strain CLN2, active compounds read low 0.981 | S. cerevisiae deletion strains, locus YPR119W, strain clb2, active compounds read low 1.02 | S. cerevisiae deletion strains, locus YPR141C, strain kar3, active compounds read low 1.01 | S. cerevisiae deletion strains, locus YPR163C, strain tif3, active compounds read low 1.02 | S. cerevisiae deletion strains, locus YPR167C, strain met16, active compounds read low 1.02 | S. cerevisiae deletion strains, strain wtn01, active compounds read low 1.02 | S. cerevisiae strains, strain wild type, active compounds read low 1

Reference: PubChem BioAssay AID1159580 (chemical genetic matrix, 2015)
